Results taken from PubChem BioAssay.
For some assays here: Potency and affinity values are given separately. Calls of active or inactive are those of the source. Unless noted, the rule behind the calls is not given here.

Tests used:
[1] = antimalarial activity against Dd2 strain (AID 2302;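 active = growth inhibition above 50% at the single 2 µM test dose, taken to imply half-maximal potency below 2 µM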;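 note: 0% = DMSO untreated growth and 100% = chloroquine plus artemisinin killed control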); details: P. falciparum Dd2 in RBCs, LDH growth readout, 72 h; at 2 µM; active compounds read high
[2] = HepG2 cytotoxicity, primary screen, cytotoxicity control for P. falciparum antimalarial project, cell-based, ATP luminescence (AID 2303;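 active = inhibition above 50%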;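 note: 0% = DMSO wells and 100% = digitonin-killed cells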); details: HepG2 viability, 24-48 h, at 10 µM, active compounds read high
[3] = molecular target: L-lactate dehydrogenase (Plasmodium falciparum (isolate CDC / Honduras)) (UniProt Q27743); test: PfLDH activity inhibition – cell lysate, 3D7 strain, counter-screen for P. falciparum growth inhibition project (AID 2304);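 note: 0% = vehicle and 100% = reference inhibitor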; details: P. falciparum 3D7 crude extract, LDH APAD/NBT absorbance; at 2 µM; active compounds read high
[4] = inhibition of 3D7 malaria parasite growth – strain 3D7 (AID 2306);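 note: 0% = DMSO wells and 100% = chloroquine plus artemisinin control wells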; details: P. falciparum 3D7 erythrocytic growth, LDH absorbance, 72 h; at 2 µM; active compounds read high
[5] = molecular target: Calcium-dependent protein kinase 1 (Plasmodium falciparum (isolate 3D7)) (UniProt P62344); test: PfCDPK1 kinase inhibitors, biochemical, TCAMS library (AID 1159585; cut-off not given, nearly all actives have IC50 up to about 0.98 µM;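 note: inhibitors leave more ATP so luminescence rises with inhibition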); details: recombinant PfCDPK1, Kinase-Glo ATP depletion luminescence
[6] = molecular target: Plasmodium falciparum protein kinase 6 (PK6, PF3D7_1337100) (UniProt Q8IDW1); test: PfPK6 kinase inhibitors, biochemical, TCAMS library (AID 1159586); details: recombinant PfPK6, Kinase-Glo ATP depletion luminescence
[7] = molecular target: Protein kinase 7 (PK7), Plasmodium falciparum 3D7 (PF3D7_0213400) (UniProt Q7YTF7); test: inhibition of Plasmodium PK7 catalytic activity – biochemical, TCAMS antimalarial set, Kinase-Glo luminescence (AID 1159587); details: recombinant PfPK7, Kinase-Glo ATP depletion luminescence
[8] = molecular target: Calcium-dependent protein kinase 4 (Plasmodium falciparum (isolate 3D7)) (UniProt Q8IBS5); test: PfCDPK4 kinase inhibitors, biochemical, TCAMS library (AID 1159588; cut-off not given, nearly all actives have IC50 up to about 0.91 µM); details: recombinant PfCDPK4, Kinase-Glo ATP depletion luminescence
Chain of Calcium-dependent protein kinase 4 (Plasmodium falciparum (isolate 3D7)) (Q8IBS5 whole entry, looked up): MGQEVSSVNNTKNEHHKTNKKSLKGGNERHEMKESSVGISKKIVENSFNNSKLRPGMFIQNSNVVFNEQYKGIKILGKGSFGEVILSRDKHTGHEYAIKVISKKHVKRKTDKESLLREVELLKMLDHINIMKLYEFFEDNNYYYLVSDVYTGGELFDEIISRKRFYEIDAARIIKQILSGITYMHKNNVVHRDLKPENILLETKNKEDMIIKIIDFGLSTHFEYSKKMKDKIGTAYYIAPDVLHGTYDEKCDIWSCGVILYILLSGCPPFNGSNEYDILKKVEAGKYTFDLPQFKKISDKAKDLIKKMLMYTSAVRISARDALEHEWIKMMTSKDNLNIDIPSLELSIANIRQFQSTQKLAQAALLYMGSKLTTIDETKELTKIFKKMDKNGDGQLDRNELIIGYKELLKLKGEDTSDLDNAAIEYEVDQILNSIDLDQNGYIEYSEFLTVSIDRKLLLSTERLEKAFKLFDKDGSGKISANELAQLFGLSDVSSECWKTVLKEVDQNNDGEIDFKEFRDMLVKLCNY

Chain of Calcium-dependent protein kinase 1 (Plasmodium falciparum (isolate 3D7)) (P62344 whole entry, looked up): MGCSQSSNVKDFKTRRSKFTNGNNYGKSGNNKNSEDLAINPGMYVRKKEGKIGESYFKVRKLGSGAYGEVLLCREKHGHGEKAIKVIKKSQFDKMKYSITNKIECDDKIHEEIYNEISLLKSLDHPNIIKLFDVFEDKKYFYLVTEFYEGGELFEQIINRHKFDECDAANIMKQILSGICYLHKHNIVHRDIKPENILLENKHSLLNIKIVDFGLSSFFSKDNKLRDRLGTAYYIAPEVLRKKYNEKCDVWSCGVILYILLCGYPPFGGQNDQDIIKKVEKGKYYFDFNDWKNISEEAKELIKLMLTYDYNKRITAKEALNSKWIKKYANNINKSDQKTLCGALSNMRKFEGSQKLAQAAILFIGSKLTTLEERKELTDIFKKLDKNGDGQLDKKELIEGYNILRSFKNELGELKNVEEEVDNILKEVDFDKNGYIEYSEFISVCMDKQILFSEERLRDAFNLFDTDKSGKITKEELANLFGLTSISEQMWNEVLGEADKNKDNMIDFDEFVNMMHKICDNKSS
Chain of Protein kinase 7 (PK7), Plasmodium falciparum 3D7 (PF3D7_0213400) (Q7YTF7 1-343): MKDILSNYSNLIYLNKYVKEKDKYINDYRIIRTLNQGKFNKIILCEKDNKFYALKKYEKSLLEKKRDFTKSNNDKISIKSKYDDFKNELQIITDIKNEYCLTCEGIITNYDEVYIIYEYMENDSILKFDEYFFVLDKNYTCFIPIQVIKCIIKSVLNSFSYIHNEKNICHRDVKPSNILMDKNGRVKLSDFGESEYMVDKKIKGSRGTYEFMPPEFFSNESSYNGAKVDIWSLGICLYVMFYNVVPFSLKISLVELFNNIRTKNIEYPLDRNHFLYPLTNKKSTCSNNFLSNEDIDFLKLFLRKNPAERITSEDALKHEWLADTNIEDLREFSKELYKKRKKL
Chain of L-lactate dehydrogenase (Plasmodium falciparum (isolate CDC / Honduras)) (Q27743 whole entry, looked up): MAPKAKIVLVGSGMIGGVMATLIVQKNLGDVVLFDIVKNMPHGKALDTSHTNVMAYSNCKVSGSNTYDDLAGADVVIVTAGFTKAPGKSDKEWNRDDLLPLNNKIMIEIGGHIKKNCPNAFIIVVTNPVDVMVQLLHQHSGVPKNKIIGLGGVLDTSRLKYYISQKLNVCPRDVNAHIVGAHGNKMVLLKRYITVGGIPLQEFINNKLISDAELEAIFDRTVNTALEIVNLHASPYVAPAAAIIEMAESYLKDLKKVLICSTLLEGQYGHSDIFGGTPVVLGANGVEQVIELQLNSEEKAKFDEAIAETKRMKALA
Chain of Plasmodium falciparum protein kinase 6 (PK6, PF3D7_1337100) (Q8IDW1 1-305): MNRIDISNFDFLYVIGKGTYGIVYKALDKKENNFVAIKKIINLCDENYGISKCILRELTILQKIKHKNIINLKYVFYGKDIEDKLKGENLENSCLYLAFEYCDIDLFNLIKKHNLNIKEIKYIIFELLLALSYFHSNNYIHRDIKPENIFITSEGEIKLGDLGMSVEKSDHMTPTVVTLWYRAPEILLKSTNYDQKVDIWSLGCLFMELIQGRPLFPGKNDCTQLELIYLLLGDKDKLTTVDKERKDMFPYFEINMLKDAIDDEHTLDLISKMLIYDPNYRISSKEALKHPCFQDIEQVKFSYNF

CCN(CC)CCNc1c2ccc(Cl)cc2nc2ccc(OC)nc12
inactive: inhibition [2] 20% | inhibition [3] 2% | outcome [5] | outcome [6] | outcome [7] | outcome [8]
active: growth inhibition [1] 99% | growth inhibition [4] 100%

CC(NC(=O)c1ccc(O)c(-c2ccc(Cl)c(Cl)c2)c1)C(=O)NCCN1CCCC1 (stereo not given)
active: growth inhibition [4] 99%
inactive: growth inhibition [1] 9% | inhibition [2] -5% | inhibition [3] -2% | outcome [5] | outcome [6] | outcome [7] | outcome [8]

CC1CC(C)CN(S(=O)(=O)c2cc(C(=O)Nc3cccc([N+](=O)[O-])c3)ccc2Br)C1 (stereo not given)
inactive: inhibition [2] 1% | inhibition [3] -5% | outcome [5] | outcome [6] | outcome [7] | outcome [8]
active: growth inhibition [1] 68% | growth inhibition [4] 101%

COc1ccc(CNC(=O)Nc2cc3cc(-c4ccc(CN(C)C)cc4)ccc3n3c(C)nnc23)cc1
inactive: inhibition [3] -4% | outcome [5] | outcome [6] | outcome [7] | outcome [8]
active: growth inhibition [1] 80% | inhibition [2] 99% | growth inhibition [4] 93%

CCCCNc1c(C(=O)OCC)c(C)nc2c1[nH]c1ccccc12
active: growth inhibition [1] 58% | growth inhibition [4] 100%
inactive: inhibition [2] -3% | inhibition [3] 3% | outcome [5] | outcome [6] | outcome [7] | outcome [8]

CCCC(=O)Nc1ccc(OCCCN(Cc2ccccc2OC(F)(F)F)c2ccc(C#N)c(C(F)(F)F)c2)cc1
inactive: inhibition [2] 0% | inhibition [3] -2% | outcome [5] | outcome [6] | outcome [7] | outcome [8]
active: growth inhibition [1] 95% | growth inhibition [4] 94%

C=CCn1c(Sc2ccc(C#N)c([N+](=O)[O-])c2)nnc1-c1ccc(OC)cc1
active: growth inhibition [1] 74% | growth inhibition [4] 96%
inactive: inhibition [2] -5% | inhibition [3] 0% | outcome [5] | outcome [6] | outcome [7] | outcome [8]

COc1ccc(-c2onc(C(F)(F)F)c2-c2ccc(Br)cc2)c(O)c1
inactive: inhibition [2] 7% | inhibition [3] 4% | outcome [5] | outcome [6] | outcome [7] | outcome [8]
active: growth inhibition [1] 77% | growth inhibition [4] 99%

c1ccc(CN2CCC(NCc3ccccc3-c3ccc(CNC4CCCC4)cc3)CC2)cc1
inactive: growth inhibition [1] 33% | inhibition [2] 38% | inhibition [3] 1% | outcome [5] | outcome [6] | outcome [7] | outcome [8]
active: growth inhibition [4] 102%

COc1ccc(CC2(c3ccc(F)cc3)N=C(N)N(CCCc3ccc(F)c(F)c3)C2=O)cc1 (stereo not given)
active: growth inhibition [1] 98% | growth inhibition [4] 98%
inactive: inhibition [2] 42% | inhibition [3] 5% | outcome [5] | outcome [6] | outcome [7] | outcome [8]

Cc1cc(C)c2nc(N3CCC(C(=O)NCCCN4CCC(N5CCCCC5)CC4)CC3)sc2c1
inactive: growth inhibition [1] 34% | inhibition [3] -5% | outcome [5] | outcome [6] | outcome [7] | outcome [8]
active: inhibition [2] 99% | growth inhibition [4] 99%

COc1ccccc1C1CCN(C2CCC(NC(=O)/C=C/c3ccc(C(F)(F)F)cc3)CC2)CC1 (stereo not given)
active: inhibition [2] 57% | growth inhibition [4] 88%
inactive: growth inhibition [1] 7% | inhibition [3] 4% | outcome [5] | outcome [6] | outcome [7] | outcome [8]

CN(c1ccc(F)cc1)S(=O)(=O)c1ccc(Cl)c(C(=O)Nc2cccc(C#N)c2)c1
inactive: inhibition [2] 5% | inhibition [3] -4% | outcome [5] | outcome [6] | outcome [7] | outcome [8]
active: growth inhibition [1] 58% | growth inhibition [4] 95%

Cc1ccc2nc(C)cc(NN=Cc3ccc(Cl)cc3)c2c1
active: growth inhibition [4] 102%
inactive: growth inhibition [1] 35% | inhibition [2] -9% | inhibition [3] 6% | outcome [5] | outcome [6] | outcome [7] | outcome [8]

O=C(N1CCN(c2ccc(C(F)(F)F)cc2[N+](=O)[O-])CC1)C(Cl)(Cl)Cl
inactive: inhibition [2] 29% | inhibition [3] 0% | outcome [5] | outcome [6] | outcome [7] | outcome [8]
active: growth inhibition [1] 99% | growth inhibition [4] 101%

CN(C)CCNC(=O)c1ccc(-c2ccc3c(Nc4ccccc4)c(C(N)=O)cnc3c2)cc1
inactive: inhibition [2] 9% | inhibition [3] 6% | outcome [5] | outcome [6] | outcome [7] | outcome [8]
active: growth inhibition [1] 68% | growth inhibition [4] 99%

N#Cc1ccc(-c2ccc(C(=O)NCCCCN3CC=C(c4ccc5c(c4OCC4CC4)CCCC5)CC3)cc2)cc1
inactive: inhibition [2] 22% | inhibition [3] 4% | outcome [5] | outcome [6] | outcome [7] | outcome [8]
active: growth inhibition [1] 83% | growth inhibition [4] 100%

CS(=O)(=O)CCNCc1cccc(-c2cc3nccc(Nc4ccc(Oc5ccccc5)cc4)c3cc2Cl)c1
active: growth inhibition [1] 82% | growth inhibition [4] 100%
inactive: inhibition [2] 2% | inhibition [3] -3% | outcome [5] | outcome [6] | outcome [7] | outcome [8]

Cc1cc(Oc2cc(NC(=O)c3sc4ncn(Cc5ccccc5F)c(=O)c4c3C)cc([N+](=O)[O-])c2)ccc1Cl
inactive: growth inhibition [1] 24% | inhibition [2] 2% | inhibition [3] 3% | outcome [5] | outcome [6] | outcome [7] | outcome [8]
active: growth inhibition [4] 94%

S=C(NN=Cc1ccccn1)Nc1ccc(Cl)c(Cl)c1
inactive: inhibition [2] 40% | inhibition [3] 5% | outcome [5] | outcome [6] | outcome [7] | outcome [8]
active: growth inhibition [1] 85% | growth inhibition [4] 98%

O=C(NCCc1ccc(Cl)c(Cl)c1)[C@@H]1CCCN1C(=O)c1ccc(O)c(-c2ccc(Cl)c(Cl)c2)c1
active: growth inhibition [1] 99% | growth inhibition [4] 99%
inactive: inhibition [2] -2% | inhibition [3] -2% | outcome [5] | outcome [6] | outcome [7] | outcome [8]

COc1cccc(NC(=O)N2CCOC(CCN3CCC4(CCc5ccccc54)CC3)(c3ccc(Cl)c(Cl)c3)C2)c1 (stereo not given)
active: growth inhibition [1] 72% | inhibition [2] 97% | growth inhibition [4] 94%
inactive: inhibition [3] 5% | outcome [5] | outcome [6] | outcome [7] | outcome [8]

COc1cc(C)nc2ccc(NC(=O)Nc3cccc4ccccc34)cc12
active: growth inhibition [4] 91%
inactive: growth inhibition [1] 48% | inhibition [2] 27% | inhibition [3] -3% | outcome [5] | outcome [6] | outcome [7] | outcome [8]

COc1ccc2nccc([C@@H](O)CN3CCC(NC(=O)/C=C/c4ccc5[nH]c(=O)ccc5c4)CC3)c2c1
inactive: inhibition [2] 2% | inhibition [3] 5% | outcome [5] | outcome [6] | outcome [7] | outcome [8]
active: growth inhibition [1] 83% | growth inhibition [4] 96%

Cc1cc(=O)c(-c2ccc(Oc3ccc(C(F)(F)F)cc3)cc2)c(C)n1O
active: growth inhibition [1] 78% | growth inhibition [4] 94%
inactive: inhibition [2] 18% | inhibition [3] 0% | outcome [5] | outcome [6] | outcome [7] | outcome [8]

CC1(CCCCN2CCC(Oc3ccc(F)cc3F)CC2)C(=O)Nc2ccccc21 (stereo not given)
active: growth inhibition [4] 99%
inactive: growth inhibition [1] 6% | inhibition [2] 6% | inhibition [3] -6% | outcome [5] | outcome [6] | outcome [7] | outcome [8]

Cc1cccc(NC(=S)NC2CCN(CCCCCNC(=O)/C=C/c3ccc(Cl)c(Cl)c3)CC2)c1
inactive: growth inhibition [1] 19% | inhibition [2] 14% | inhibition [3] 4% | outcome [5] | outcome [6] | outcome [7] | outcome [8]
active: growth inhibition [4] 97%

O=C(CCCCCNC(=O)c1ccc(O)c(-c2ccc(Cl)c(Cl)c2)c1)NCCN1CCOCC1
inactive: growth inhibition [1] 0% | inhibition [2] -7% | inhibition [3] -3% | outcome [5] | outcome [6] | outcome [7] | outcome [8]
active: growth inhibition [4] 95%

CCOc1ccc(-c2nonc2NC(=O)c2ccc(OC)cc2)cc1OCC
inactive: inhibition [2] -1% | inhibition [3] -1% | outcome [5] | outcome [6] | outcome [7] | outcome [8]
active: growth inhibition [1] 77% | growth inhibition [4] 98%

Cc1ccc(S(C)(=O)=O)cc1/C=C/C(=O)O
active: growth inhibition [4] 96%
inactive: growth inhibition [1] 1% | inhibition [2] -7% | inhibition [3] 4% | outcome [5] | outcome [6] | outcome [7] | outcome [8]

O=C(Nc1ccc(C(=O)OC[C@@H]2CCCN3CCCC[C@H]23)cc1)c1ccc([N+](=O)[O-])cc1
inactive: growth inhibition [1] 25% | inhibition [2] 5% | inhibition [3] 2% | outcome [5] | outcome [6] | outcome [7] | outcome [8]
active: growth inhibition [4] 95%

Cc1cccc(CNc2nccc3[nH]c4ccccc4c23)c1
inactive: inhibition [2] 14% | inhibition [3] 0% | outcome [5] | outcome [6] | outcome [7] | outcome [8]
active: growth inhibition [1] 51% | growth inhibition [4] 92%

Nc1nccc2ccc(-c3ccsc3)cc12
inactive: inhibition [2] 38% | inhibition [3] 4% | outcome [5] | outcome [6] | outcome [7] | outcome [8]
active: growth inhibition [1] 89% | growth inhibition [4] 100%

C=CCc1cc(OC)ccc1OCCCOc1c(C)nc(N)nc1N
inactive: inhibition [3] -2% | outcome [5] | outcome [6] | outcome [7] | outcome [8]
active: growth inhibition [1] 97% | inhibition [2] 67% | growth inhibition [4] 92%

Nc1nc(N)c2c(ccc3c2ccn3Cc2ccc(Cl)cc2)n1
active: growth inhibition [1] 99% | inhibition [2] 100% | growth inhibition [4] 100%
inactive: inhibition [3] 0% | outcome [5] | outcome [6] | outcome [7] | outcome [8]

O=[N+]([O-])c1ccccc1C=NNc1c2c(nc3ccccc13)CCCC2
inactive: inhibition [2] -2% | inhibition [3] -3% | outcome [5] | outcome [6] | outcome [7] | outcome [8]
active: growth inhibition [1] 99% | growth inhibition [4] 97%

CCC(C)NCc1c(O)ccc2c(CNC(C)CC)c(O)ccc12 (stereo not given)
active: growth inhibition [4] 100%
inactive: growth inhibition [1] 31% | inhibition [2] 14% | inhibition [3] 2% | outcome [5] | outcome [6] | outcome [7] | outcome [8]

c1cncc(CN2CCN(Cc3ccc(-c4ccc(-c5nc6ccccc6[nH]5)s4)cc3)CC2)c1
inactive: growth inhibition [1] 34% | inhibition [2] 32% | inhibition [3] 6% | outcome [5] | outcome [6] | outcome [7] | outcome [8]
active: growth inhibition [4] 97%

c1ccc(-c2ccc3c(Nc4ccc5[nH]ccc5c4)ccnc3c2)nc1
inactive: inhibition [2] 11% | inhibition [3] -7% | outcome [5] | outcome [6] | outcome [7] | outcome [8]
active: growth inhibition [1] 78% | growth inhibition [4] 91%

Cn1cc(C2CCN(CCCCNC(=O)c3ccc(-c4ccc(C(F)(F)F)cc4)c(CO)c3)CC2)c2ccccc21
active: inhibition [2] 67% | growth inhibition [4] 88%
inactive: growth inhibition [1] 16% | inhibition [3] -1% | outcome [5] | outcome [6] | outcome [7] | outcome [8]
